Screens: PubChem, The Scripps Research Institute Molecular Screening Center
The entries come from a sample that favours hits as a whole.
TTR transcr act: activators of transthyretin transcription. SH-SY5Y TTR promoter Gaussia luciferase, luminescence; 100% = recombinant luciferase protein wells. AID 1117267. 1.3% of 92,000 active. activation, % at 16.7 µM;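 active = activation above the mean of all tested compounds plus 3 SD, cut at about 9.5% in these data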;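 also: cells exposed to compounds for one day before reading; 0% = median of all test compound wells on the plate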
TTR inh HuH7: HuH7 TTR transcription inhibition, counter-screen; 4% of 1,100 active; HuH7 TTR promoter-Gaussia luciferase reporter, luminescence; shares compounds with TTR transcr act; inhibition, % at 16.7 µM; AID 1117279;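 active = average inhibition above the solvent-only control wells' mean plus 3 SD, cut at about 15% in these data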;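 also: 0% = cells with DMSO only and 100% = cells with inhibitor control FD; inhibitors lower well luminescence so higher value means more inhibition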
TTR act confirm: human TTR transcription activation, confirmation; shares compounds with TTR transcr act; SHSY5Y TTR promoter Gaussia luciferase, luminescence; 100% = purified Lucia enzyme wells, no cells; activation, % at 16.7 µM; 1,100 tested, under 10 active; AID 1117280;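 active = mean activation above a set limit taken from the earlier primary screen, cut at about 11% in these data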;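 also: 0% = DMSO-treated cells and 100% = recombinant Lucia luciferase without cells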
The depositor's hits bear a star.

How did CCOC(=O)CN1NC2(CCCCCC2)NC1=S do in these assays?
TTR transcr act: 0

What do the screens show for `O=C/C(=C\Nc1ccccn1)c1nc2ccccc2o1`?
TTR transcr act: 11*; TTR inh HuH7: 25*; TTR act confirm: -1

How did O=C(Nc1ccc(F)cc1)OCc1cn(Cc2cc(F)ccc2F)nn1 do in these assays?
TTR transcr act: 2

Results for Cc1ccc(Cn2cc(COC(=O)NCCc3c[nH]c4ccccc34)nn2)cc1 ?
TTR transcr act: -1

How did CCN(c1ccccc1)S(=O)(=O)c1ccc(C(=O)NCCc2ccc(S(N)(=O)=O)cc2)cc1 do in these assays?
TTR transcr act: -1

Results for COc1ccc(CN2CCC(=O)N([C@H](CO)CC(C)C)CC2)cc1OC ?
TTR transcr act: 5

What do the screens show for `CCOC(=O)CSc1nnc(-c2ccc(OC)cc2)n1CC`?
TTR transcr act: -1

Results for Cc1cccc(C(=O)NNC(=O)c2ccccc2C)c1 ?
TTR transcr act: -2

What do the screens show for `COc1ccc(-n2nc(C(=O)NCC(=O)NCc3ccco3)c3ccccc3c2=O)cc1`?
TTR transcr act: 0

How did COc1ccc(C2=Nn3c(nnc3-c3ccc(OC)cc3)SC2)cc1 do in these assays?
TTR transcr act: -1

How did COCCCNC(=O)C[C@H]1C[C@@]2(C(=O)OC)C(=C[C@H](C3CCCC3)O[C@@H]2C)N(Cc2ccco2)C1=O do in these assays?
TTR transcr act: 0

How did COc1ccc([C@H]2C[C@H](O)[C@@H](n3cc(C4CC4)nn3)CN2C(=O)c2cccs2)cc1 do in these assays?
TTR transcr act: 1

How did CCOC(=O)C1=C(c2ccccc2)NC(=O)NC1c1ccc(OC)cc1 (configuration not stated) do in these assays?
TTR transcr act: 0

Results for CC(=O)C1C(C)CC2C3CCC4CC(=O)CCC4(C)C3CCC21C (configuration not stated) ?
TTR transcr act: 0

What do the screens show for `COc1ccc(-c2cc(C(F)(F)F)n3nc(C)cc3n2)cc1`?
TTR transcr act: 14*; TTR inh HuH7: 9; TTR act confirm: -1

What do the screens show for `Cc1ccccc1NC(=O)OCCN1CCCC12CCC(c1ccccc1)CC2` (configuration not stated)?
TTR transcr act: -1

How did COc1ccc(C2C(C#N)=C(N)OC3=C2C(=O)CC(C)(C)C3)cc1 (configuration not stated) do in these assays?
TTR transcr act: 2

Results for CCOC(=O)CSc1nc(-c2ccncc2)ccc1C#N ?
TTR transcr act: 24*; TTR inh HuH7: -1; TTR act confirm: -1

How did COc1ccc2c3c1OC1CC(O)C=CC31CCN(C)C2 (configuration not stated) do in these assays?
TTR transcr act: 12*; TTR inh HuH7: -10; TTR act confirm: 0

How did O=C(CSc1nnc(-c2ccco2)o1)c1ccc([N+](=O)[O-])cc1 do in these assays?
TTR transcr act: 0

Results for O=C(CCCOc1ccccc1)Nc1cccc(S(=O)(=O)N2CCOCC2)c1 ?
TTR transcr act: -2

What do the screens show for `O=[N+]([O-])c1ccc(Cn2ccc3ccc(-c4ccc5ccn(Cc6ccccc6)c5c4)cc32)cc1`?
TTR transcr act: 2

How did O=S(=O)(c1ccccc1)C1CC1(c1ccccc1)c1ccccc1 (configuration not stated) do in these assays?
TTR transcr act: 14*; TTR inh HuH7: -3; TTR act confirm: 0

How did CCn1cnc2c1c(=O)n(CC(=O)O)c(=O)n2Cc1ccccc1 do in these assays?
TTR transcr act: 5

What do the screens show for `CCCCCCCCN1CC(Cc2cc3ccccc3c3ccccc23)N(c2ccccc2)c2ccccc2C1=O` (configuration not stated)?
TTR transcr act: -1

What do the screens show for `COC(=O)[C@]12C[C@H](CC(=O)N3CCN(C(=O)C4CC4)CC3)C(=O)N(Cc3cccc4ccccc34)C1=C[C@H](COCc1ccccc1)O[C@@H]2C`?
TTR transcr act: -2

What do the screens show for `CCC(=O)Nc1cnc(NC(=O)c2cccc(F)c2)cc1C`?
TTR transcr act: 0

How did CN(C(=O)c1cccc(NC(=O)Cc2ccc(NC(=O)C3CCN(C(=O)c4ccccc4)CC3)cc2)c1)C1CCCC1 do in these assays?
TTR transcr act: -3

What do the screens show for `COc1ccc(NC(=S)N(CCO)Cc2cc3c(C)cc(C)cc3[nH]c2=O)cc1`?
TTR transcr act: -1

Results for CCCCn1c(SCC(=O)N2CCc3ccccc32)nnc1-c1ccncc1 ?
TTR transcr act: 17*; TTR inh HuH7: -10; TTR act confirm: -1

What do the screens show for `C[C@@H]1CN([C@H](C)CO)C(=O)CCCn2cc(nn2)CO[C@H]1CN(C)S(=O)(=O)c1ccc(Oc2ccccc2)cc1`?
TTR transcr act: 17*; TTR inh HuH7: -5; TTR act confirm: -1

Results for Cc1ccc(S(=O)(=O)N2CCOCC2)cc1NC(=O)Nc1ccc([N+](=O)[O-])cc1 ?
TTR transcr act: -1

How did CCc1ccn2cc(-c3cc(-c4ccccc4)no3)nc2c1 do in these assays?
TTR transcr act: -5

How did O=C(Nc1ccc(Br)cc1)OC1CC2CC1[C@H]1CCCCN1[C@H]2Cc1ccccc1 (some centres not stated) do in these assays?
TTR transcr act: 2

What do the screens show for `O=C(O)CCc1nn2c3ccccc3nc2n(CCN2CCCCC2)c1=O`?
TTR transcr act: 2

What do the screens show for `CC(C)(O)C(O)COc1c2ccoc2cc2oc(=O)ccc12` (configuration not stated)?
TTR transcr act: 3

Results for O=C(CN1C(=O)N/C(=C\c2ccccc2OCc2ccc(C(=O)O)cc2)C1=O)Nc1ccc(F)cc1 ?
TTR transcr act: -2

Results for O=C(COC(=O)c1cccc(F)c1)Nc1ccc2c(c1)OCCO2 ?
TTR transcr act: -1

Results for CCC1NC(=O)c2cccnc2-n2c1nc1ccc(OC)cc1c2=O (configuration not stated) ?
TTR transcr act: 1

Results for Cc1cccc(Oc2nc(-c3ccccc3)cc(C)c2S(C)(=O)=O)c1C ?
TTR transcr act: 12*; TTR inh HuH7: -9; TTR act confirm: -1

Results for CCOc1ccc(NC(=O)CN2C(=O)c3cccc4cccc2c34)cc1 ?
TTR transcr act: 4

Results for CCOc1ccc(Nc2nc(Cc3nnc(SCC(=O)c4ccc(C)c(C)c4)o3)cs2)cc1 ?
TTR transcr act: -5

Results for COC(=O)C1=C/CCCN(C(c2ccccc2)c2ccccc2)/C=C\1C(=O)OC ?
TTR transcr act: 0

What do the screens show for `COc1cccc(NS(=O)(=O)c2ccc(C)c(C(=O)N3CCCCC3)c2)c1`?
TTR transcr act: 0

Results for CCOC(=O)N/N=C/c1ccc(F)cc1F ?
TTR transcr act: 26*; TTR inh HuH7: -4; TTR act confirm: 0

Results for COc1ccc2[nH]cc(CCNC(=O)/C=C/[C@H]3O[C@@H](n4cnc5c(NC(=O)c6ccccc6)ncnc54)[C@H](O)[C@@H]3O)c2c1 ?
TTR transcr act: 0

What do the screens show for `C[C@@H]1CCC(=O)N(CC[C@H](N=[N+]=[N-])c2ccccc2)CC1`?
TTR transcr act: 10*; TTR inh HuH7: -7; TTR act confirm: 1
